According to PubChem BioAssay AID488841 (Sanford-Burnham Center for Chemical Genomics, 2010):
About 380 (27%) of roughly 1,400 compounds were called active.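 How the source made its calls: active means mean inhibition above 50% across duplicate retests at 10 µM; inactive means the rest.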 Some of the results follow.

experiment: yeast NALP1 reporter signal suppression – S. cerevisiae, luminescence, single concentration, NALP1 inhibitor project, confirmation (AID 488841);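 further: plate controls were DMSO in galactose medium for no effect and cells in plain SD medium for full effect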; settings: S. cerevisiae NALP1/ASC/Caspase-1 reporter, beta-gal luminescence; at 10 µM; stronger effect = higher value

inhibition, active:
CC1=CC(=O)C=C(C)C1=NOS(=O)(=O)c1ccccc1 53.9%, Cc1c(Cl)cccc1NC(=O)c1cccc(OC(F)F)c1 53%, COc1ccccc1N1CCN(CCCCOc2cccc3ccccc23)CC1 62.8%, O=C(Cc1noc2ccccc12)Nc1ccc(Cl)cc1 55.3%, CC(=O)Nc1sc2c(c1-c1nc3ccccc3s1)CCN(C(C)C)C2 92.9%, CC(=O)c1ccc(NC(=O)Nc2ccc(Cl)cc2)cc1 53.4%, O=C(/C=C/c1ccc2c(c1)OCCCO2)c1ccccc1O 61.6%, COc1ccc(C(=O)/C=C/c2ccc(OC)c(CN3CCOCC3)c2)cc1 63.4%, Cc1cc(C(=O)COC(=O)c2ccc[nH]c2=O)c(C)n1-c1ccccc1 58.6%, CC(C)NC(=O)CSc1nc(-c2ccccc2)cs1 56.1%, COc1ccc(CC2(C)OC(c3ccc(C)cc3)=NN2C(C)=O)cc1 (stereo not drawn) 55.5%, CC1=C(C)/C(=N\OS(=O)(=O)c2ccc(C)cc2)C=CC1=O 79.5%, Cc1[nH]n(-c2ccccc2)c(=O)c1C(C[N+](=O)[O-])c1ccc(Br)cc1 (stereo not drawn) 66.2%, S=c1[nH]nc(-c2ccco2)n1/N=C/c1cccc(Cl)c1Cl 56%, O=C(NCCc1csc(-c2ccccc2)n1)c1ccc(Br)o1 57.4%, CCCOc1ccc(C(=O)C(CN2CCCC2)c2ccccc2)cc1 (stereo not drawn) 50.8%, Cc1c(Cl)sn(-c2ccc(Cl)cc2)c1=O 73.5%, C=C(C(=O)c1ccccc1)C(C)C(=C)C(=O)c1ccccc1 59.5%, Cc1cc(C)n(CCOc2ccc(Cl)cc2Cl)n1 53.1%, CCC(C(=O)OC)n1cnc2scc(-c3ccc(C)c(C)c3)c2c1=O (stereo not drawn) 98.8%, OC(CN1CCN(Cc2ccccc2)CC1)Cn1c2ccccc2c2ccccc21 (stereo not drawn) 63.1%, Cc1ccc(-c2nc3cnccn3c2Nc2c(C)cccc2C)o1 58.9%, O=C(NCc1ccco1)c1cnn2c1NC(c1ccc(Br)cc1)CC2C(F)(F)F (stereo not drawn) 50.6%, COc1ccc(OCCCC(=O)NCCc2ccccc2)cc1 60.8%, COC(=O)Nc1sc2nc(C)cc(C)c2c1-n1cccc1 54%, Cc1ccc(C(C[N+](=O)[O-])c2c(N)n(C)c(=O)n(C)c2=O)cc1 (stereo not drawn) 96.2%, CCOC(=O)N/N=C/c1ccc(N(CC)CC)cc1O 52.4%, CCn1ncc(C(=O)Nc2cccc(Cl)c2)c1C 53.8%, Cc1ccccc1-c1ccc(C(=O)Nc2cccc(F)c2)o1 52.9%, COC(=O)/C=C/C(=O)N1CCN(c2cccc(Cl)c2)CC1 54.7%, O=C(N/N=C\c1cccc([N+](=O)[O-])c1O)C1COc2ccccc2O1 (stereo not drawn) 56.7%, COc1cc(N2C(=O)CSC2=S)cc(OC)c1OC 78.7%, O=C1C=CCC(/C=C/c2ccccc2)O1 (stereo not drawn) 69.2%, O=c1c(O)c(-c2cccs2)oc2ccccc12 78%

inhibition, inactive:
COC(=O)c1cc(=O)n(-c2ccc(F)cc2)c(=Nc2ccc(F)cc2)s1 33.2%, CCOC(=O)N1CCC(=NNS(=O)(=O)c2cccc([N+](=O)[O-])c2)CC1 24%, CCOc1ccc(NC2=C(OC)C(=O)c3ccccc3C2=O)cc1 39.5%, CC1CCCCN1C(=S)NCCc1ccccc1 (stereo not drawn) 47.7%, CCCCSc1nnc(CCNC(=O)OC(C)(C)C)o1 42.2%, c1ccc(-c2c[nH]c3[n+]2CCCCC3)cc1 26.2%, COc1ccc(-c2nc(N)n(S(=O)(=O)c3ccc(C)cc3)n2)cc1 44.7%, CN(C)CCCN(C(=O)c1sc2ccccc2c1Cl)c1nc2ccc(F)cc2s1 45.3%, CCOc1ccc(C(=O)Nc2ccc(-c3nc4ccccc4[nH]3)cc2)cc1[N+](=O)[O-] 26.6%, O=[N+]([O-])c1ccc(N2CCN(c3ccc(Cl)nn3)CC2)c(Cl)c1 29.9%, O=C(CCNc1n[nH]c(=O)[nH]c1=O)N/N=C/c1ccc(C(F)(F)F)cc1 26.9%, CC1CCN(Cc2ccc(-c3nn[nH]n3)cc2)CC1 21.2%, CCCc1cc(C(=O)Nc2ccc(F)cc2F)no1 36.5%, Cc1c(N)c(C(C)(C)C)cc(C(C)(C)C)c1[N+](=O)[O-] 29.1%, CN(C)c1ccc(/C=N/NC(=O)c2nnn(-c3nonc3N)c2CN(C)c2ccccc2)cc1 25.6%, CC(CC(=O)Nc1cccc(Cl)c1)c1ccccc1 (stereo not drawn) 42.7%, CCOC(=O)c1ccc(N2C(=O)CC(N3CCCC(C)C3)C2=O)cc1 (stereo not drawn) 35.9%, CCOC(=O)C(=O)NNc1ccc(Cl)cc1 40.9%, CNc1ccccc(-c2ccc3ccccc3n2)c1=O 24.8%, COc1cc(C2SCC(=O)N2CCCN(C)C)cc(OC)c1OC (stereo not drawn) 17.5%, CC(C)(C#CCN1CCCCC1)OCCOC(c1ccccc1)c1ccccc1 28.1%, Clc1ccc(OCCN2CCCCC2)cc1Cl 39.4%, CCOC(=O)c1ccc(NC(=O)CSc2nnc(CNc3ccc(C)cc3)n2C)cc1 32.1%, O=C(CN1CCCCC1)Nc1nc(-c2ccc(F)c(F)c2)cs1 43.3%, COc1ccc(-c2noc(CCC(=O)N3CCC(C)CC3)n2)cc1 48%, COC(=O)c1ccccc1NC(=O)CN1CCC(n2nnc3cc(F)ccc32)CC1 24.9%, Nc1c(C(=O)NCc2ccc3c(c2)OCO3)nnn1-c1ccc(OC(F)(F)F)cc1 31.3%, CCN(c1ccccc1)S(=O)(=O)c1cc(NC(=O)Nc2ccccc2C#N)ccc1Cl 17.4%, CCOc1oc(-c2ccc(OC)cc2)nc1C(F)(F)F 24.1%, CC(=O)N1CCCc2cc(S(=O)(=O)N3CCc4ccccc4C3)ccc21 33.2%, COc1ccc(NC(=O)c2sc(N3CCOCC3)nc2-c2ccccc2)c(OC)c1 48.4%, CCn1c(N2CCN(C(=O)C34CC5CC(CC(C5)C3)C4)CC2)nc2ccccc21 44.6%, O=C(NCc1cccnc1)C1CCN(S(=O)(=O)c2cccnc2)CC1 33.3%, O=C1C=CC(=O)N1CCNc1ncc(C(F)(F)F)cc1Cl 46.6%, CCN1CCN(c2cc3c(cc2F)c(=O)c(C(=O)O)cn3C2CC2)CC1 14.2%, COc1ccc(C(CCNCc2ccccc2F)c2ccc(F)cc2)cc1 (stereo not drawn) 48.2%, CCCn1nc(NC(=O)c2ccccn2)c2cc3cc(C)ccc3nc21 13.2%, COc1cccc(CN2CCC(C(=O)N3CCN(c4ccccc4F)CC3)CC2)c1OC 37.2%, O=[N+]([O-])c1ccc(N2CCCCC2)cc1 32.1%, c1csc(C2Nc3ccccc3-c3nc4ccccc4n32)c1 (stereo not drawn) 31.5%, Cc1c(-c2nc(N)nc(Nc3ccccc3)n2)oc2ccccc12 37.3%, O=c1cc(-c2ccccc2)[nH]c2nc3ccccc3n12 39.5%, COC(=O)COc1ccc(S(=O)(=O)NCCC2=CCCCC2)cc1Cl 28.2%, COC(=O)N/N=C/c1ccc(OC(=O)c2ccco2)c(OC)c1 22.6%, O=C(CN1CCc2ccccc2C1)NCc1ccco1 18.9%, CC1CN(C(=O)Nc2ccc3c(c2)OCO3)CC(C)O1 (stereo not drawn) 30.4%, Cc1cccc(NC2=C(Cl)C(=O)OC2NC(=O)c2ccccc2)c1 (stereo not drawn) 7.1%, Brc1cccc(OCCN2CCCCC2)c1 44.9%, Cc1cc(C)cc(-n2nnc(C(=O)NCc3ccccc3)c2N)c1 34.6%, Cc1ccnc(NS(=O)(=O)c2ccc(NC(=O)CSc3nc(-c4ccccc4)cc(=O)[nH]3)cc2)n1 12.6%, C1=CC2CC1CC2CN1CCN(Cc2ccccc2)CC1 (stereo not drawn) 46.4%, COC(=O)C1(C(C[N+](=O)[O-])c2ccc(C)cc2)C(=O)NCC1c1ccco1 (stereo not drawn) 29.4%, Cc1ccccc1Cn1c(=N)n(CC(=O)c2ccc([N+](=O)[O-])cc2)c2ccccc21 49.5%, CC(C)CC(=O)N1CCN(S(=O)(=O)c2ccccc2)CC1 24.9%, Clc1ccc(OCCCN2CCCC2)cc1Cl 39.5%, CCC1(CC)Cc2ccccc2C(Nc2c(C)n(C)n(-c3ccccc3)c2=O)=N1 21.4%, N#CCc1c(C#N)c(N)nc(N2CCN(Cc3ccc4c(c3)OCO4)CC2)c1C#N 27.2%, COc1ccccc1CN(Cc1nc2ccccc2c(=O)[nH]1)C(=O)Nc1ccccc1 36.4%, Nc1[nH]c(=O)ncc1F 43.8%, Clc1ccc2c(N/N=C/c3ccccc3Br)ccnc2c1 39%, CS(=O)(=O)N(Cc1ccccc1)c1ccc(C(=O)Nc2cccnc2)cc1 19.7%, c1ccc2sc(Sc3ncnc4sccc34)nc2c1 44.2%, CCn1cc(C(=O)O)c(=O)c2cc(F)c(N3CCNCC3)cc21 27.4%, CCOc1cc(C(=O)OCC(=O)Nc2ncc(Cl)c(C)c2Cl)ccc1OCC(=O)N1CCOCC1 27.4%, CCCNCC1COc2ccccc2O1 (stereo not drawn) 31.2%, CC1CCN(CCOc2ccc(OCc3ccccc3)cc2)CC1 48.1%, COc1ccc(C2=C/C(=C/c3cccnc3)C(=O)O2)cc1OC 40.3%, CCOC(=O)c1sc(NC(=O)Nc2cccc(Cl)c2)cc1C 5.75%, CCCCCCCCNC(C)C(O)c1ccc(SC(C)C)cc1 (stereo not drawn) 46.5%
